# Source: PubChem BioAssay AID485349 (National Center for Advancing Translational Sciences (NCATS), 2010)
# Among all 320,000 compounds or so, about 620 (0.19%) were called active. The sample holds actives, similar compounds and a random draw of the others, so the mix is not that of the screen. The call rests on the fitted dose curve; in most records, active means well fitted activation curve with a large enough effect; inconclusive means small, poorly fitted or top-dose-only effect; inactive means no such curve, though single readings can be large or run the other way.
# Assay: qHTS Assay for Identifying a Potential Treatment of Ataxia-Telangiectasia; further: nearly all actives have a fitted effect of over 45% in size; on activation: % of control where 0% means no effect
# Details: F2112 A-T fibroblasts, KAP-1 phosphorylation AlphaLISA, neocarzinostatin DNA damage 30 min before lysis; series mostly up to 57.5 µM; activation: at the top concentration
# Procedure, shortened: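 ATM-like activity read as KAP-1 phosphorylation via AlphaLISA donor/acceptor antibody pairs after lysis and 6 hr at 25C. Cells were ATM-null patient fibroblasts (F2112, hTERT), dosed 60 min, then exposed to the DSB inducer NCS for 30 min.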
# Potency means the concentration at half of the fitted maximal effect.
Compound,activation,Potency
COc1ccc(NC(=S)NCC2CCN(c3ccc(OC)cc3)C2)cc1 (stereo unspecified),-10.3% (inactive),
CC(C)Cc1ccc(S(=O)(=O)N2CCN(C(=O)c3ccco3)CC2)cc1,6.31% (inactive),
CC[C@]12c3[nH]c4ccc(Cl)cc4c3CCN1C(=O)[C@@H](CC(=O)NCCN1CCOCC1)C[C@@H]2C(=O)N1CCN(C(=O)C2CC2)CC1,-2.31% (inactive),
O=C(NCc1cccs1)C1CCN(S(=O)(=O)c2ccc(Cl)cc2)CC1,6.91% (inactive),
Cn1c2cc(B(O)O)sc2c2cnn(Cc3ccccc3F)c(=O)c21,-5.04% (inactive),
COCCn1c(C)cc(C(=O)COC(=O)/C=C/c2cccc(OC)c2)c1C,-1.3% (inactive),
O=C(NCC1CCCO1)/C(=C\c1ccco1)NC(=O)c1ccccc1 (stereo unspecified),20.5% (inactive),
O=c1o[nH]c(-c2ccccc2)c1N=Nc1c(F)cccc1Cl,-14.2% (inactive),
CCOC(=O)C1=CN(Cc2ccc(Br)cc2)S(=O)(=O)NC1C (stereo unspecified),-9.89% (inactive),
C#CCOCCOCCOCCNc1nc(N2CCN(C(=O)[C@H](CCC(=O)O)n3cc(C(N)CO)nn3)CC2)nc(N2CCN(C(=O)[C@H](CCCCN)n3cc(C(N)[C@H](C)CC)nn3)CC2)n1 (stereo partly specified),-9.68% (inactive),
COc1ccc(C(C)NC(=S)NC2CCCCC2)cc1OC (stereo unspecified),7.74% (inactive),
O=S(=O)(NC1CCN(S(=O)(=O)c2ccc3c(c2)OCCO3)CC1)c1c(F)cccc1F,-5% (inactive),
O=C(O)c1[nH]c2ccccc2c1C(c1cccc(O)c1)c1c(C(=O)O)[nH]c2ccccc12,-5.26% (inactive),
O=C1CCCN1C(=O)COc1ccc([N+](=O)[O-])cc1,-6.5% (inactive),
CC(C)(C)c1cc2cccnc2n1Cc1cccc(F)c1,,28.2 µM (active)
C[C@@H]1CN([C@@H](C)CO)C(=O)c2cc(NC(=O)C3CC3)ccc2O[C@H]1CN(C)C,8.61% (inactive),
CCCCNC(=O)C(C)N(CCN(C)C)C(=O)CCCCCN1C(=O)NC(c2ccc(Cl)cc2)C(C(=O)OCc2ccccc2)=C1C (stereo unspecified),8.98% (inactive),
COc1ccc2[nH]c3c(c2c1)CCN1C(=O)C(CC(=O)NCCc2ccccn2)C[C@H](C(=O)N2CCOCC2)[C@@]31C (stereo partly specified),10.7% (inactive),
CS(=O)(=O)c1ccc(Cl)c(NC(=O)COC(=O)c2cccc(S(=O)(=O)N3CCCC3)c2)c1,-0.484% (inactive),
CC(=O)Oc1ccccc1C1=NN(C(C)=O)C(c2ccccc2)C1 (stereo unspecified),-4.03% (inactive),
Nc1cc(N)nc(SCc2cccc(F)c2)n1,24.3% (inactive),
CCOC(=O)C1=C(C)N(C[C@@H]2CC[C@@H](Cc3ccc(-c4ccccc4)cc3)O2)C(=O)NC1c1ccc([N+](=O)[O-])cc1 (stereo partly specified),2.54% (inactive),
Cc1ccc(CNC(=O)Cc2cn(C)c3ccccc23)cc1,12.3% (inactive),
Cc1ccc(S(=O)(=O)N2CCN(C)CC2)cc1C(=O)NC1CCCCC1,1.7% (inactive),
O=C(Nc1ccccc1C(=O)N1CCCCC1)c1ccco1,8.96% (inactive),
Cc1cccc(-n2c(SCC(=O)Nc3cccc(S(=O)(=O)NC4=NCCCCC4)c3)nc3ccccc3c2=O)c1C,5.49% (inactive),

Compound,activation,Potency
COc1ccccc1N1N=C(c2cccs2)CC1c1ccccc1 (stereo unspecified),,15.8 µM (active)
CC(C)(C)[Si](OCC[C@@H]1C[C@@]1(C)[C@@H](NP(=O)(c1ccccc1)c1ccccc1)c1ccccc1)(c1ccccc1)c1ccccc1,0.777% (inactive),
O=P(O)(CN1CCCCC1)CN1CCCCC1,6.95% (inactive),
O=C(Nc1ccccc1N1CCN(C(=O)c2ccccc2)CC1)c1ccco1,7.67% (inactive),
CCOC(=O)N1CCC(Nc2c(NCCCN3CCN(CC)CC3)c(=O)c2=O)CC1,0.0532% (inactive),
O=C(Nc1cccc2c1N(C(=O)c1ccco1)CCC2)c1ccco1,,35.5 µM (active)
Cc1cccc(CN2CCN(Cc3cnn(-c4ccccc4F)c3)CC2CCO)n1 (stereo unspecified),11.2% (inactive),
CC/C=C/C(=O)N1CC2(CC(c3cccc(NC(=O)CC)c3)=NO2)C[C@H]1C(N)=O (stereo partly specified),0% (inactive),
C/C=C\C=C\C(=O)N1CC2(CC(c3cccc(NC(=O)/C(C)=C\C)c3)=NO2)C[C@H]1C(N)=O (stereo partly specified),,25.1 µM (active)
COc1ccnc2c1c(=O)n(Cc1cccc(F)c1)c(=O)n2C,3.98% (inactive),
Fc1ccc(CNCc2ccc(Br)cc2)cc1,17.2% (inactive),
COc1ccc(C2CC(c3cccs3)=NN2c2ccc(F)cc2)cc1OC (stereo unspecified),,25.1 µM (active)
COc1ccc(NC(=S)NCCN2CCC(C)CC2)cc1,0.379% (inactive),
Cc1ccc(C(=O)N/C(=C\c2ccco2)C(=O)NC2CCS(=O)(=O)C2)cc1 (stereo unspecified),,10 µM (active)
CCN(CC)C(=O)[C@H]1C[C@H](CC(=O)NCC23CC4CC(CC(C4)C2)C3)C(=O)N2CCc3c([nH]c4cc(CCC(=O)N(C)C)ccc34)[C@]12C,5.14% [at 11.5 µM] (inactive),
Cc1c(N=Nc2ccc(N(C)C)cc2)c(=O)n(-c2ccccc2)n1C,-13% (inactive),
CS/C(=C\[N+](=O)[O-])Nc1ccc(C)cc1,-0.888% (inactive),
O=C(Nc1ccccc1)N1CCC(C(=O)N2CCN(Cc3ccccc3)CC2)CC1,-5.34% (inactive),
O=C(NCC1CCCO1)c1ccc(S(=O)(=O)Nc2ccc(F)cc2)cc1 (stereo unspecified),0.226% (inactive),
O=C(OCCN=C1NS(=O)(=O)c2ccccc21)c1cccc([N+](=O)[O-])c1,0.583% (inactive),
CCCCn1nnnc1NCc1cc(OC)c(OC)c(OC)c1,3.86% (inactive),
COc1ccc(N(CC(=O)Nc2ccc(C)cc2C)S(=O)(=O)c2ccccc2[N+](=O)[O-])c(OC)c1,2.47% [at 11.5 µM] (inactive),
CSc1nnc(C2CCCN(CC(=O)Nc3ccccc3N3CCOCC3)C2)n1C(C)C (stereo unspecified),-1.38% (inactive),
COc1ccc(OCc2nnc3n2N=C(c2ccccc2)C(CC(=O)O)S3)cc1 (stereo unspecified),-6.02% (inactive),
CCCS(=O)(=O)Nc1ccc(-c2cn3c(n2)SCC3)cc1,3.25% (inactive),
C/C=C(/C)C(=O)Nc1cccc(C2=NOC3(C2)C[C@@H](C(N)=O)N(C(=O)C2(C)CC2)C3)c1 (stereo partly specified),32.3% (inactive),

Compound,activation,Potency
O=C(NCc1ccco1)/C(=C/c1ccco1)NC(=O)c1ccccc1,-8.8% (inactive),
O=C(COC(=O)Cn1cnc2ccccc2c1=O)NCc1ccccc1Cl,-0.0324% (inactive),
CN(Cc1nc(-c2cnccn2)no1)Cc1n[nH]c2c1CCCCC2,,31.6 µM (active)
CCN(C(=O)COC(=O)c1c(C)nn(-c2ccccc2)c1Cl)c1c(N)n(Cc2ccccc2)c(=O)[nH]c1=O,-3.48% (inactive),
O=S(=O)(NCCc1csc(-c2ccccc2)n1)c1cccnc1,-3.45% (inactive),
CCCCCCCCCCCCN1C(=O)CSC1c1cccnc1 (stereo unspecified),8.52% (inactive),
CCOC(=O)N1CCC(Nc2c(NCCN3CCN(c4cccc(Cl)c4)CC3)c(=O)c2=O)CC1,7.77% (inactive),
Cc1cc(C(C)(C)C)n2nc(C)c(-c3ccccc3)c2n1,27.3% (inactive),
COc1ccc(-c2nc(CCNC(=O)c3ccc(Br)o3)cs2)cc1,11.6% (inactive),
CN(C)CCCNC(=O)c1cc(C(=O)Cc2ccc(Cl)cc2)c[nH]1,-3.26% (inactive),
CC1CC(C)(C)n2c(O)c(N=NC(N)=S)c3cccc1c32 (stereo unspecified),,12.6 µM (active)
COc1ccc(NC(=O)Cn2cc(C(=O)c3ccncc3)c(=O)c3cc(C)ccc32)cc1Cl,,28.2 µM (active)
COC(=O)c1ccc(C2C(Oc3ccccc3C)C(=O)N2CCc2ccc(OC)c(OC)c2)cc1 (stereo unspecified),26.3% (inactive),
CC1CCCN(C(=O)c2ccc3c(c2)C(=O)N(CCC2=CCCCC2)C3=O)C1 (stereo unspecified),-18.6% (inactive),
CC(=O)C1=C(O)C(=O)N(c2ccc(S(N)(=O)=O)cc2)C1c1ccccc1F (stereo unspecified),-0.685% (inactive),
O=C(NCCc1csc(-c2ccccc2)n1)c1ccccc1F,,22.4 µM (active)
C#CCOCCOCCOCCNc1nc(N2CCN(C(=O)[C@H](CO)n3cc([C@@H](N)C(C)C)nn3)CC2)nc(N2CCN(C(=O)[C@H](CCC(=O)O)n3cc([C@@H](N)[C@H](C)CC)nn3)CC2)n1,19.6% (inactive),
CCN(CC)P(=O)(Nc1ccc(SC(F)F)cc1)c1ccc(N(C)C)cc1NC(=O)c1ccco1 (stereo unspecified),1.66% (inactive),
O=C(NCCC(=O)N1O[C@@H]2C=C[C@H]1C2)OCC1c2ccccc2-c2ccccc21,-1.69% [at 11.5 µM] (inactive),
N=c1ccn(CC(=O)NC(N)=O)c2ccccc12,6.18% (inactive),
CCOc1ccc(N(CC(=O)Nc2ccccc2F)S(=O)(=O)c2c(C)[nH]c(=O)[nH]c2=O)cc1,-6.74% (inactive),
CC(=O)c1nc2ccccc2n1Cc1ccccc1,2.27% (inactive),
CNC(=S)N1N=C(c2ccccc2)CC1c1ccc(Br)cc1 (stereo unspecified),-12.5% (inactive),
COc1ccc(C2CC(c3cccs3)=NN2c2ccccc2)cc1 (stereo unspecified),,28.2 µM (active)
